Pf growth 48h: inhibits P. falciparum growth in the first generation, 48 h | P. falciparum luciferase growth in erythrocytes, 48 h | Potency, µM (doses to about 28.7 µM), most hits filed as inhibitors | 310,000 compounds, 5.9% hits
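Growth was read as firefly luciferase luminescence after a 48 h, 37 C, 5% CO2 exposure of compounds to reporter-bearing P. falciparum cultures (0.1% parasitemia, 2% hematocrit final) in Albumax-supplemented RPMI 1640.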
NS1 function inh: blocks influenza NS1 protein function; Potency, µM (series often up to 46.1 µM); 270,000 compounds, 0.4% hits; AID 2326; calls by dose curve; note: actives are rising curves; nearly all actives have a fitted effect of over 50% in size
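A cell-based growth assay was used: compounds that relieve NS1-induced slow growth of budding yeast raise OD600. Assay medium was yeast nitrogen base with ammonium sulphate and -URA supplement, pH 6.0, with 2% galactose.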
CHX counter: affects cycloheximide protein synthesis inhibition readout, counter-screen | cell reporter, cycloheximide protein synthesis inhibition counterscreen | max response, % | 300,000 compounds, 12% hits | AID 2314; in the data active = max response mostly above about 13%, no sharp cut-off; inactive = mostly below about 14%; note: read at 38.3 µM for the half of the compounds with a filed dose
Sm TGR block: S. mansoni TGR enzyme inhibition | Q962Y6 | 360,000 compounds, 3% hits | purified TGR, DTNB reduction, TNB absorbance 405 nm | AID 485364 | Potency, µM (titrated, usually from 114 µM), actives largely listed as inhibitors; note: nearly all actives have a fitted effect of over 60% in size
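First, TGR (20 nM dispensed) and NADPH were mixed with compound. Second, a 15 min room-temperature incubation followed. Third, further NADPH and then DTNB were added to start the reaction. Finally, TNB absorbance was monitored kinetically.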
Shiga inhibitor: inhibitors of Shiga toxin in Vero cells | Vero cells, Shiga toxin protein synthesis inhibition reporter | inhibition, % at 38.7 µM | 290,000 compounds, 9.2% hits | AID 2315; in the data active = inhibition mostly above about 28%, no sharp cut-off; inactive = mostly below about 43%
Pf growth 96h: inhibits malaria parasite growth, 96 h; P. falciparum luciferase reporter growth, 96 h; Potency, µM (top dose mostly 28.7 µM), usual class: inhibitors; 320,000 compounds, 6.9% hits
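Erythrocytes infected with luciferase-expressing P. falciparum were dispensed at 2% hematocrit and 0.05% parasitemia (final), then incubated with compounds 96 hours at 37 C in 5% CO2. Luminescence after detection reagent addition reported growth.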
Hits are given with their value; i = inactive; ? = inconclusive; nt = not tested or not shown; [ ] = dose if it differs, or a comment. This is a sample that favours compounds with a hit; in the whole collection about 21% have one here. Unless noted, calls come from the whole dose curve; as a rule, active = well fitted curve in the direction sought with a large enough effect; inconclusive = small, poorly fitted or top-dose-only effect, or another doubt; inactive = no such curve, though single readings can be large; an effect the other way counts as inactive or inconclusive.

SMILES	Pf growth 48h	NS1 function inh	CHX counter	Sm TGR block	Shiga inhibitor	Pf growth 96h
CCCCC(CC)C(=O)NCc1ccc(F)cc1 (configuration not stated)	i	i	i	i	i	i
O=C(Cc1ccccc1)NC(NCCc1ccccc1)C(Cl)(Cl)Cl (configuration not stated)	i	i	i	i	i	?
COc1ccc(CNc2nc(-c3ccc(OC)c(OC)c3)cc(C(F)(F)F)n2)cc1	nt	nt	nt	i	nt	nt
CC(=O)c1cc(-c2ccccc2)n(CCC(=O)NCc2ccc(C)cc2)c1C	nt	nt	nt	i	nt	nt
CN(C)c1cc[n+](/C(C(=S)Nc2ccc(SC(F)F)cc2)=C(/[O-])c2ccccc2)cc1	4.65µM	nt	i	i	i	2.08µM
c1ccc(-c2nc(N3CCN(c4ccccc4)CC3)nc(-n3ccnc3)n2)cc1	4.1µM	i	i	i	i	?
O=C(CNC(=O)c1ccccc1Cl)Nc1ccc(F)cc1	i	i	19.5	i	i	?
CN(C)/N=C/c1ccc(N2CCOCC2)cc1	i	nt	23	i	i	?
O=C(NNC(=O)c1c(F)cccc1F)c1ccccc1-n1cccc1	i	nt	i	i	i	i
CC1CCn2c(nc3cc(C(=O)NCc4ccc(F)cc4)ccc32)C1 (configuration not stated)	nt	nt	nt	i	nt	nt
CCCCN(CCCC)C1=C(C(=O)c2ccccc2)N(C)S(=O)(=O)c2ccccc21	nt	nt	nt	i	nt	nt
Oc1c(/C=N/c2ncn[nH]2)ccc2ccccc12	i	i	26.7	31.6µM	65.6	i
O=C(CN1C(=O)NC2(CCCCC2)C1=O)Nc1cccc(S(=O)(=O)N2CCCC2)c1	?	nt	nt	i	nt	?
COc1ccc(CCNC(=O)c2c(C)nc3ccccn23)cc1	?	nt	i	i	i	11.7µM
CCOc1ccc(NC(=O)CSc2nc3ccccc3nc2N2CC(C)OC(C)C2)cc1 (configuration not stated)	?	i	i	i	i	9.3µM
Cc1[nH]c(C)c2c(=O)[nH]ncc12	i	i	i	?	i	i
CCOc1ccc(-n2c(Cc3cc(=O)[nH]c(=O)[nH]3)nnc2SCC(=O)NC2CCCC2)cc1	nt	i	i	?	i	10.4µM
COC(=O)c1[nH]c(C)c(/C(O)=C2\C(=O)C(=O)N(CCN3CCOCC3)C2c2ccc(C)o2)c1C (configuration not stated)	i	i	i	?	i	i
O=C(COc1ccc2ccccc2c1)N1CCN(C(=O)c2ccco2)CC1	i	nt	i	?	i	i
CC/C(C)=N\Nc1nc(-c2cc3cc(OC)ccc3oc2=O)cs1	i	i	34	i	73	i
c1ccc2sc(SCN(C3CCCCC3)C3CCCCC3)nc2c1	nt	i	nt	nt	nt	nt
CCOC(=O)N1CCN(S(=O)(=O)c2ccc(C(=O)N(CCCN(C)C)c3nc4ccc(CC)cc4s3)cc2)CC1	6.6µM	i	17	i	i	?
Nc1nccnc1C(=O)N/N=C/c1ccco1	i	i	63	?	93	i
O/N=C/c1cn(-c2ccccc2)nc1-c1ccc2c(c1)OCCO2	?	i	i	i	i	i
CC(=O)Nc1cccc(NC(=O)Cc2ccc3ccccc3c2)c1	i	i	i	i	i	?
SMILES	Pf growth 48h	NS1 function inh	CHX counter	Sm TGR block	Shiga inhibitor	Pf growth 96h
Cc1ccc2ccc3cc(C(=O)N4CCN(c5ccccc5)CC4)nc3c2[nH]1	nt	nt	nt	i	nt	nt
Cc1nc2ccc(NC(=O)c3cccc(S(=O)(=O)N(C)c4ccccc4)c3)cc2s1	?	i	i	i	i	8.3µM
Cc1ccc(CC(=O)N2CCOCC2)cc1	i	i	i	i	i	i
CC1(C)Cc2c(cnn2-c2cccc(F)c2)C(NC(=O)CCc2cnccn2)C1 (configuration not stated)	i	i	41	i	i	i
CCCOc1cccc(-c2nnc(NC(=O)c3ccco3)s2)c1	i	i	i	i	i	?
CCCCN1C(=O)c2ccc(C(=O)Nc3c(N)n(CCCC)c(=O)n(C)c3=O)cc2C1=O	i	i	i	i	i	5.2µM
CCN1CC=C2C(C#N)=C(N)C(C#N)(C#N)C(CCc3ccccc3)C2C1 (configuration not stated)	10µM	i	i	28µM	i	10µM
COc1cccc(NC(=S)NN2C(C)CCCC2C)c1 (configuration not stated)	?	i	i	i	i	?
O=C(Nc1ccc(Cl)cn1)c1ccccc1F	i	i	32	i	88	i
CCC1(CC)N([O-])C(C)=C(c2ccccc2)[N+]1=O	i	i	i	i	i	i
CCc1[nH]nc(C(=O)N2CCCC(C(=O)c3cccc(OC(C)C)c3)C2)c1C (configuration not stated)	?	i	24	i	51	?
Cc1nc2ccc(NC(=O)c3cncc(Br)c3)cc2s1	?	i	32	i	102	?
Cc1ccccc1CSCC(=O)Nc1ccccc1F	i	i	44	i	nt	?
Nc1nn(-c2cccc(F)n2)cc1-c1ccc(Cl)cc1	i	i	23	i	77	i
N#C/C(C(=O)N1CCCCC1)=C1/N=C(N)c2ccccc21	i	i	15.8	i	i	i
CCCS(=O)(=O)c1c(S(=O)(=O)CCC)c2c(N)cccn2c1C(=O)c1ccc(OC)cc1	?	i	i	i	i	i
O=C1c2ccccc2NC(c2cccc([N+](=O)[O-])c2)N1CCc1ccccc1 (configuration not stated)	?	i	44.0	i	73.8	?
Cn1c(=O)c(=O)n(C)c2cc(S(=O)(=O)N3CCCC3C(=O)Nc3cccc(F)c3)ccc21 (configuration not stated)	nt	nt	nt	i	nt	nt
Cc1ccnc(NC(=O)c2cnc(Cl)c(Cl)c2)c1	i	i	32	i	116	i
CC(=O)c1c(C)oc2ccc(OCc3ccccc3)cc12	i	i	31	i	63	i
O=C(O)c1cccc(N/N=C/c2cccs2)c1	i	i	83.6	i	147.0	i
CCCOC(=O)CCCCCCCCC(O)CN1CCCCC1 (configuration not stated)	i	nt	i	i	i	?
Cc1ccc(NC(=O)COC(=O)Cc2c[nH]c3ccccc23)cc1F	i	nt	nt	50.1µM	nt	i
Cc1cccc(C(=O)O/N=C2\CCCc3ccccc32)c1	i	i	24.1	i	41.4	i

High-throughput results deposited in PubChem BioAssay by National Center for Advancing Translational Sciences (NCATS).
